# Data as given in PubChem BioAssay (NCATS).
# Inconclusive results are not listed. Entries that show only a call come without a potency. Activity calls are given as the source filed them. Calls come from the whole dose curve; as a rule, active = well fitted inhibition curve with a large enough effect; inconclusive = small, poorly fitted or top-dose-only effect; inactive = flat fitted curve, though single readings scatter.
# System: JCK
# Experiment: qHTS profiling for inhibitors of Plasmodium falciparum proliferation (AID 504749); note: nearly all actives have a fitted effect of over 60% in size
# Conditions: P. falciparum in erythrocytes, SYBR Green DNA, 72 h; series mostly up to 28.7 µM
# How it was run: (§1)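 Infected RBCs, 0.3% parasitemia/2.5% Hct final; cpd 72 h, 37 C, 5% CO2; lysis buffer with saponin/triton/SYBR Green I, o/n RT dark; FI 485/535; norm. to artemisinin (0.29 uM) and DMSO.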
# Potency is the fitted concentration of half-maximal effect.
row,SMILES,Potency
1,COc1ccccc1N1CCN(CC(O)COc2cccc3ccccc23)CC1 (configuration not stated),inactive
2,CN1CCN2c3ccccc3Cc3ccccc3C2C1 (configuration not stated),inactive
3,COc1ccccc1OCC(O)CN1CCN(CC(=O)Nc2c(C)cccc2C)CC1 (configuration not stated),inactive

# System: N140
# Experiment: as above
# Conditions: P. falciparum in erythrocytes, SYBR Green DNA, 72 h; series mostly up to 28.7 µM
# How it was run: as §1
row,SMILES,Potency
1,COc1ccc(CCN(C)CCCC(C#N)(c2ccc(OC)c(OC)c2)C(C)C)cc1OC (configuration not stated),inactive
2,CCC1(c2ccccc2)C(=O)NCNC1=O,inactive
3,O=C(Nc1ccc([N+](=O)[O-])cc1Cl)c1cc(Cl)ccc1O,0.631 µM (active)
4,NC12CC3CC(CC(C3)C1)C2,inactive
5,CCCCc1oc2ccccc2c1C(=O)c1cc(I)c(OCCN(CC)CC)c(I)c1,5.01 µM (active)
6,OCCN1CCN(CCCN2c3ccccc3Sc3ccc(C(F)(F)F)cc32)CC1,7.08 µM (active)
7,Cc1cc(C(C)(C)C)cc(C)c1CC1=NCCN1,inactive
8,CC(CCc1ccc(O)cc1)NCCc1ccc(O)c(O)c1 (configuration not stated),inactive
9,Clc1ccc(C(c2ccccc2Cl)C(Cl)Cl)cc1 (configuration not stated),inactive
10,COc1cc2c(c(OC)c1OC)-c1ccc(OC)c(=O)cc1[C@@H](NC(C)=O)CC2,inactive
11,Cn1c(=O)c2[nH]cnc2n(C)c1=O,inactive
12,Cc1cn([C@H]2C[C@H](N=[N+]=[N-])[C@@H](CO)O2)c(=O)[nH]c1=O,inactive
13,CC#C[C@]1(O)CC[C@H]2[C@@H]3CCC4=CC(=O)CCC4=C3[C@@H](c3ccc(N(C)C)cc3)C[C@@]21C,8.91 µM (active)
14,COc1ccccc1OCCNCC(O)COc1cccc2[nH]c3ccccc3c12 (configuration not stated),12.6 µM (active)
15,CCOC(=O)Nc1ccc(NCc2ccc(F)cc2)nc1N,10 µM (active)
16,CN(C)CCC=C1c2ccccc2C=Cc2ccccc21,inactive
17,CCOC(=O)c1ncn2c1CN(C)C(=O)c1cc(F)ccc1-2,inactive
18,CNCCCC12CCC(c3ccccc31)c1ccccc12,inactive
19,CN1CCC(=C2c3ccccc3C=Cc3ccccc32)CC1,inactive
20,O=C1c2c(O)ccc(O)c2C(=O)c2c(NCCNCCO)ccc(NCCNCCO)c21,2.24 µM (active)
21,CC1(CN2CCC(n3c(=O)[nH]c4ccccc43)CC2)OCc2ccccc2-n2cccc21 (configuration not stated),12.6 µM (active)
22,COc1ccccc1N1CCN(CC(O)COc2cccc3ccccc23)CC1 (configuration not stated),inactive
23,CN1CCN2c3ccccc3Cc3ccccc3C2C1 (configuration not stated),inactive
24,CN(Cc1cnc2nc(N)nc(N)c2n1)c1ccc(C(=O)N[C@@H](CCC(=O)O)C(=O)O)cc1,inactive
25,O=C(c1ccc(OCCN2CCCCC2)cc1)c1c(-c2ccc(O)cc2)sc2cc(O)ccc12,11.2 µM (active)
26,COc1ccccc1OCC(O)CN1CCN(CC(=O)Nc2c(C)cccc2C)CC1 (configuration not stated),inactive

# System: P93_24
# Experiment: as above
# Conditions: P. falciparum in erythrocytes, SYBR Green DNA, 72 h; series mostly up to 28.7 µM
# How it was run: as §1
row,SMILES,Potency
1,CCC1(c2ccccc2)C(=O)NCNC1=O,inactive
2,NC12CC3CC(CC(C3)C1)C2,inactive
3,CCCCc1oc2ccccc2c1C(=O)c1cc(I)c(OCCN(CC)CC)c(I)c1,3.55 µM (active)
4,OCCN1CCN(CCCN2c3ccccc3Sc3ccc(C(F)(F)F)cc32)CC1,6.31 µM (active)
5,CC(CCc1ccc(O)cc1)NCCc1ccc(O)c(O)c1 (configuration not stated),inactive
6,Clc1ccc(C(c2ccccc2Cl)C(Cl)Cl)cc1 (configuration not stated),inactive
7,COc1cc2c(c(OC)c1OC)-c1ccc(OC)c(=O)cc1[C@@H](NC(C)=O)CC2,inactive
8,Cn1c(=O)c2[nH]cnc2n(C)c1=O,inactive
9,Cc1cn([C@H]2C[C@H](N=[N+]=[N-])[C@@H](CO)O2)c(=O)[nH]c1=O,inactive
10,CC#C[C@]1(O)CC[C@H]2[C@@H]3CCC4=CC(=O)CCC4=C3[C@@H](c3ccc(N(C)C)cc3)C[C@@]21C,11.2 µM (active)
11,CCOC(=O)c1ncn2c1CN(C)C(=O)c1cc(F)ccc1-2,inactive
12,CN1CCC(=C2c3ccccc3C=Cc3ccccc32)CC1,inactive
13,O=C1c2c(O)ccc(O)c2C(=O)c2c(NCCNCCO)ccc(NCCNCCO)c21,1.78 µM (active)
14,CC1(CN2CCC(n3c(=O)[nH]c4ccccc43)CC2)OCc2ccccc2-n2cccc21 (configuration not stated),11.2 µM (active)
15,COc1ccccc1N1CCN(CC(O)COc2cccc3ccccc23)CC1 (configuration not stated),inactive
16,CN1CCN2c3ccccc3Cc3ccccc3C2C1 (configuration not stated),inactive
17,O=C(c1ccc(OCCN2CCCCC2)cc1)c1c(-c2ccc(O)cc2)sc2cc(O)ccc12,8.91 µM (active)
18,COc1ccccc1OCC(O)CN1CCN(CC(=O)Nc2c(C)cccc2C)CC1 (configuration not stated),inactive

# System: P94_40
# Experiment: as above
# Conditions: P. falciparum in erythrocytes, SYBR Green DNA, 72 h; series mostly up to 28.7 µM
# How it was run: as §1
row,SMILES,Potency
1,CCC1(c2ccccc2)C(=O)NCNC1=O,inactive
2,NC12CC3CC(CC(C3)C1)C2,inactive
3,CCCCc1oc2ccccc2c1C(=O)c1cc(I)c(OCCN(CC)CC)c(I)c1,3.55 µM (active)
4,OCCN1CCN(CCCN2c3ccccc3Sc3ccc(C(F)(F)F)cc32)CC1,11.2 µM (active)
5,Cc1cc(C(C)(C)C)cc(C)c1CC1=NCCN1,inactive
6,CC(CCc1ccc(O)cc1)NCCc1ccc(O)c(O)c1 (configuration not stated),inactive
7,Clc1ccc(C(c2ccccc2Cl)C(Cl)Cl)cc1 (configuration not stated),inactive
8,COc1cc2c(c(OC)c1OC)-c1ccc(OC)c(=O)cc1[C@@H](NC(C)=O)CC2,inactive
9,Cn1c(=O)c2[nH]cnc2n(C)c1=O,inactive
10,Cc1cn([C@H]2C[C@H](N=[N+]=[N-])[C@@H](CO)O2)c(=O)[nH]c1=O,inactive
11,COc1ccccc1OCCNCC(O)COc1cccc2[nH]c3ccccc3c12 (configuration not stated),10 µM (active)
12,CCOC(=O)c1ncn2c1CN(C)C(=O)c1cc(F)ccc1-2,inactive
13,CN1CCC(=C2c3ccccc3C=Cc3ccccc32)CC1,inactive
14,O=C1c2c(O)ccc(O)c2C(=O)c2c(NCCNCCO)ccc(NCCNCCO)c21,1.58 µM (active)
15,CC1(CN2CCC(n3c(=O)[nH]c4ccccc43)CC2)OCc2ccccc2-n2cccc21 (configuration not stated),10 µM (active)
16,COc1ccccc1N1CCN(CC(O)COc2cccc3ccccc23)CC1 (configuration not stated),inactive
17,CN1CCN2c3ccccc3Cc3ccccc3C2C1 (configuration not stated),inactive
18,CN(Cc1cnc2nc(N)nc(N)c2n1)c1ccc(C(=O)N[C@@H](CCC(=O)O)C(=O)O)cc1,0.178 µM (active)
19,O=C(c1ccc(OCCN2CCCCC2)cc1)c1c(-c2ccc(O)cc2)sc2cc(O)ccc12,7.94 µM (active)
20,COc1ccccc1OCC(O)CN1CCN(CC(=O)Nc2c(C)cccc2C)CC1 (configuration not stated),inactive
